# Laboratory results as given in PubChem BioAssay AID372 (MTDP, 2006).
# Screen size: about 100,000 compounds; about 770 (0.77%) were called active. The sample holds actives, similar compounds and a random draw of the others, so the mix is not that of the screen. Unmarked numbers belong to inactive results. Cut-off read from the data, not from the text of the source: active = inhibition above about 50%; inactive = the rest.
# Target: Gag-Pol polyprotein (Human immunodeficiency virus type 1 group M subtype B (isolate HXB2)) (UniProt P04585)
# Experiment: RNase H inhibition, HIV 1 Gag Pol polyprotein, FRET biochemical assay, screening (AID 372)
# Conditions: HIV-1 RT RNase H, FRET RNA/DNA substrate fluorescence; at 10 µM; active compounds read high
row,SMILES,inhibition
1,Cc1ccc(C2=CC(=O)N(c3cccc(C(F)(F)F)c3)C2=O)cc1,10%
2,CCCCCCCC(=O)NNC(=O)c1cccs1,0%
3,CC(C)Cc1ccc(-c2csc(/C(C#N)=C/Nc3ccccc3)n2)cc1,0%
4,Cc1cc2nn(-c3ccccc3)nc2cc1NC(=O)/C=C/c1ccc(Cl)cc1,54% (active)
5,Cc1ccc(-n2nc3cc(C)c(NC(=O)c4ccccc4[N+](=O)[O-])cc3n2)cc1,15%
6,O=C1c2ccccc2NC(c2ccccc2O)N1Cc1ccco1 (stereo not drawn),5%
7,O=C(N/N=C/c1ccc(O)c(O)c1)c1ccc([N+](=O)[O-])cc1,51% (active)
8,CCOC(=O)c1sc(NC(=O)COc2ccccc2C)c(C(=O)OCC)c1C,19%
9,Cc1cc2ncn(S(=O)(=O)c3cc([N+](=O)[O-])ccc3Cl)c2cc1C,57% (active)
10,Cc1coc2cc3oc(=O)cc(C)c3cc12,7%
11,Cc1ccc(/C=C2/SC(=S)N(CCC(=O)Nc3ccc([N+](=O)[O-])cc3)C2=O)cc1,10%
12,COc1cc(/C=C2/C(=O)NN(c3ccc(Cl)cc3)C2=O)ccc1O,23%
13,O=C(O)CC(C(=O)O)N1C(=O)/C(=C\C(Cl)=C/c2ccc([N+](=O)[O-])cc2)SC1=S (stereo not drawn),14%
14,O=C(Nc1ccc2oc(-c3c(F)c(F)c(F)c(F)c3F)nc2c1)c1ccc(F)cc1,13%
15,Clc1ccc(-c2nnc3ccc(N4CCOCC4)nn23)cc1,9%
16,O=C(Nc1ccc(-c2noc(-c3ccccc3F)n2)cc1)c1cccs1,10%
17,COc1ccc(S(=O)(=O)Oc2cccc(/C=C3\SC(=S)NC3=O)c2)cc1,20%
18,COc1cc(/C=C2/SC(=S)NC2=O)cc(Cl)c1OS(=O)(=O)c1ccc(C)cc1,54% (active)
19,CCc1ccccc1NC(=O)CSCc1ccccc1Cl,20%
20,COc1cccc(OC)c1OCC(O)CN1CCC(CN2C(=O)c3cccc4cccc(c34)C2=O)CC1 (stereo not drawn),19%
21,CCN1C(=O)/C(=C2\SC(=S)N(c3ccccc3)C2=O)c2ccccc21,4%

row,SMILES,inhibition
1,Nc1ccc(C2=Nc3cccc4cccc(c34)N2)cc1,56% (active)
2,Cc1ccc(N2NC(=O)/C(=C/c3ccc(O)c(O)c3)C2=O)cc1,51% (active)
3,O=C(NC(=S)Nc1ccc(O)c(-c2nc3ccccc3s2)c1)c1cccs1,19%
4,CCOC(=O)C1=C(C)N=c2s/c(=C\c3ccc(-c4ccc(Cl)cc4)o3)c(=O)n2C1c1ccc(SC)cc1 (stereo not drawn),0%
5,Cc1ccc(C(=O)Nc2ccccc2)cc1[N+](=O)[O-],7%
6,CCc1nnc(NC(=O)CCCOc2ccc(Cl)cc2Cl)s1,1%
7,Cc1ccc(NC(=S)NC(=O)c2ccccc2F)cc1C,15%
8,Cc1ccc2nc(-c3ccc(NC(=O)/C=C/c4ccco4)cc3)oc2c1,11%
9,COc1ccc(C(=O)NC(=S)Nc2ccc(Br)cn2)cc1OC,21%
10,CC1=NN(c2ccc(S(N)(=O)=O)cc2)C(=O)/C1=C\c1ccc(-c2ccc(Br)cc2)o1,59% (active)
11,Cc1ccc(NC(=O)CSc2nc3ccccc3s2)cc1C,41%
12,COc1ccc(/C=C/C(=O)Nc2ncc(Cc3ccccc3Cl)s2)cc1,54% (active)
13,O=c1[nH]c(O)c(/C=C2\C=Nc3ccccc32)[nH]1,0%
14,O=C(Nc1c(C(=O)Nc2ccc(Br)cc2)cnn1-c1ccccc1)c1ccco1,8%
15,O=C1NC(=Nc2ccc(F)cc2)S/C1=C/c1cccc(Br)c1,40%
16,O=c1[nH]c(-c2ccc(Br)cc2)nc2ccccc12,13%
17,O=c1[nH]n(-c2ccccc2)c(O)c1/C=C1\C=Nc2ccccc21,10%
18,COC(=O)C1CN(S(=O)(=O)c2ccccc2)CCN1S(=O)(=O)c1ccccc1 (stereo not drawn),2%
19,Cc1ccc(S(=O)(=O)/N=C2/C=C(Sc3nnnn3-c3ccccc3)C(=O)c3ccccc32)cc1,43%
20,CCOc1cc(/C=C2\C(=O)NC(=O)N(c3ccc(Cl)cc3)C2=O)cc(Cl)c1OCC,0%
21,CCOc1ccc(NC(=O)c2ccc([N+](=O)[O-])o2)cc1,17%

row,SMILES,inhibition
1,COc1cc([N+](=O)[O-])ccc1NC(=O)c1cc(Cl)ccc1Cl,22%
2,COc1ccccc1N1C(=O)/C(=C/C(C)=C/c2ccccc2)SC1=S,13%
3,Cc1ccc(N(CC(=O)NCc2cccnc2)S(=O)(=O)c2ccc(F)cc2)cc1,2%
4,O=C(c1cccc(Br)c1)N1N=C(c2ccc(F)cc2)CC1(O)C(F)(F)F (stereo not drawn),22%
5,O=C1NC(=S)N/C1=C\c1ccc(-c2cc([N+](=O)[O-])ccc2O)o1,29%
6,O=C1S/C(=C/c2ccc(O)c(O)c2)C(=O)N1c1ccccc1,60% (active)
7,N#C/C(=C\c1ccc(-c2ccccc2)o1)C(=O)NCc1ccccc1,16%
8,O=C(/C=C/c1cccc2ccccc12)Nc1ccc(Nc2ccccc2)cc1,25%
9,Cc1cc(C)cc(NS(=O)(=O)c2ccc3ccccc3c2)c1,14%
10,COc1ccc2oc(=O)c(-c3csc(NC(=O)/C=C\C(=O)O)n3)cc2c1,3%
11,N#Cc1c(-c2ccc(Br)cc2)cc(-c2ccco2)c(C#N)c1N,58% (active)
12,O=C1NC(=O)N(Cc2ccco2)C(=O)/C1=C\c1ccc(-c2ccc(C(=O)O)cc2)o1,35%
13,CC(=O)Oc1cc(C)cc2oc(=O)c(Cc3ccccc3)c(C)c12,23%
14,Cc1cccc(-c2nc3cc(NC(=O)c4sc5ccccc5c4Cl)ccc3o2)c1,37%
15,O=C(Cn1cc(/C=C2/C(=O)NC(=O)N(c3ccc(Cl)cc3)C2=O)c2ccccc21)Nc1ccccc1,11%
16,COc1cc(C2C(C(=O)Nc3cccc(C)n3)=C(C)NC3=C2C(=O)CC(C)(C)C3)cc(OC)c1OC (stereo not drawn),7%
17,CCOc1ccc(NC(=O)/C(C#N)=C\c2ccc(O)c(OCC)c2)cc1,20%
18,Cc1ccc(-n2nc3ccc(NC(=O)/C=C\c4cccc([N+](=O)[O-])c4)cc3n2)cc1,59% (active)
19,CC(=O)Nc1nc(-c2ccccc2)nc(C)c1C(C)=O,6%
20,Cc1ccc(-n2nc3ccc(NC(=O)c4cccc([N+](=O)[O-])c4)cc3n2)cc1Cl,43%
21,CC(=O)NC(c1ccccc1)C1C(=O)N(c2ccccc2)N=C1C (stereo not drawn),4%
